Shown are actives, neighbours in structure and some others; about 7.1% of the full set was active somewhere.
MCF10A rereplic – A quantitative high throughput screen for small molecules that induce DNA re-replication in MCF 10a normal breast cells. MCF 10A DNA re-replication, Hoechst nuclear intensity, 48 h. Potency, µM (doses to about 46.1 µM), without a hit: at the highest dose activity, positive = re-replication, most hits filed as activators. 2.9% of 350,000 active. AID 624296, 2012; further: % of control where 0% means no effect; nearly all actives have a fitted effect of over 50% in size
SW480 rerep – A quantitative high throughput screen for small molecules that induce DNA re-replication in SW480 colon adenocarcinoma cells. SW480 DNA re-replication, Hoechst DNA content imaging, 48 h. Potency, µM (highest dose often 46.1 µM), for the others: top-dose re-replication activation, actives largely listed as activators. 1.8% of 340,000 active. AID 624297, 2012; further: % of control where 0% means no effect; nearly all actives have a fitted effect of over 55% in size
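Quantitative HTS format with DMSO vehicle controls; 48 hr drug incubation at 37 C, then 40 min Hoechst staining and scanning imager measurement at 405 nm excitation.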
ELG1 genotoxic – qHTS screen for small molecules that induce genotoxicity in human embryonic kidney (HEK293T) cells expressing luciferase-tagged ELG1 | HEK293T ELG1-luciferase reporter, luminescence, 16 h | Potency, µM (highest dose often 46 µM), inactives show top-dose activity change, positive = activation, usual class: activators | 1.3% of 330,000 active | AID 504466, 2011; further: % of control where 0% means no effect; nearly all actives have a fitted effect of over 60% in size
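After overnight (16 hr) compound treatment at 37 °C, ELG1-luciferase HEK293T cells were lysed with ONE-Glo; luminescence quantified 30 min later at room temperature.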
AT treatment – qHTS Assay for Identifying a Potential Treatment of Ataxia-Telangiectasia | 0.19% of 320,000 active | Potency, µM (titrated, usually from 57.5 µM), inactives show top-dose activation, actives largely listed as activators | F2112 A-T fibroblasts, KAP-1 phosphorylation AlphaLISA; neocarzinostatin DNA damage 30 min before lysis; further: % of control where 0% means no effect; nearly all actives have a fitted effect of over 45% in size
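hTERT-immortalized A-T patient fibroblasts (F2112), 500 cells/well in OPTI-MEM, 1% FBS, got compounds for 60 min, then NCS for 30 min at 37C. Lysates were then assayed for phospho-KAP-1 by AlphaLISA (anti-pKAP1 donor, anti-KAP1 acceptor beads), 6 hr at 25C.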
p53 reactivation – qHTS assay for re-activators of p53 using a Luc reporter; H1299 p53-A138V BP100-luciferase reporter, luminescence, 24 h; Potency, µM (highest dose often 92.2 µM), without a hit: at the highest dose activity change, positive = activation, hits mostly activators; 0.063% of 320,000 active; AID 504706, 2011; further: % of control where 0% means no effect; nearly all actives have a fitted effect of over 45% in size
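p53-null H1299 cells stably carrying temperature-sensitive p53-A138V and a BP100-luciferase reporter were pinned with compounds (4-point, 1:5 series) and held 24 hrs at 37 deg C. Luminescence was read 10 min after detection reagent.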
ELG1 DNA repair – qHTS screen for small molecules that inhibit ELG1-dependent DNA repair in human embryonic kidney (HEK293T) cells expressing luciferase-tagged ELG1; HEK293T ELG1-luciferase reporter, luminescence, 16 h; DNA damage induced by 5-fluorouridine; Potency, µM (highest dose often 46.1 µM), for inactives: at the top dose activity change, negative = inhibition, usual class: inhibitors; 2.3% of 330,000 active; AID 504467, 2011; further: on the % scale 0 is the no-effect control and ±100 the full control effect; nearly all actives have a fitted effect of over 55% in size
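In this reporter screen, reduction of luminescence relative to DMSO vehicle indicated activity. Compounds and 5-fluorouridine were added together to 2,000 cells per well, incubated for 16 hr at 37 °C, then developed with ONE-Glo.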
* hit, by the source's call; ? = inconclusive; . = no result shown; [ ] = dose if it differs, or a comment. The call rests on the fitted dose curve; in most records, active means well fitted curve in the direction sought with a large enough effect; inconclusive means small, poorly fitted or top-dose-only effect, or another doubt; inactive means no such curve, though single readings can be large; an effect the other way counts as inactive or inconclusive. Potency means the concentration at half of the fitted maximal effect.

SMILES	MCF10A rereplic	SW480 rerep	ELG1 genotoxic	AT treatment	p53 reactivation	ELG1 DNA repair
COCCN1CC(CNC(=O)c2cc(COc3ccccc3SC)on2)CC1=O (stereo not given)	0%	8%	3%	1%	-15%	22%
Cc1ccc(S(=O)(=O)c2cc3ccc(O)cc3oc2=O)cc1C	2.3µM*	2.3µM*	-1%	20µM*	0%	-4%
C#CCCOC(=O)N1C2=NC(C(=O)OC)=C(C(=O)OC)[C@@H]3N(CC=C)c4ccccc4[C@]23C[C@H]1C(=O)OC	7%	-3%	1%	23%	-3%	11%
CS(=O)(=O)N1CCCC(C(=O)Nc2ccc(F)c(F)c2)C1 (stereo not given)	-2%	-2%	-1%	7%	0%	5%
COc1ccc2nc(NC(=O)C3CCCO3)sc2c1 (stereo not given)	0%	-27%	?	-1%	1%	?
c1cncc(-c2noc(-c3cccc4ccccc34)n2)c1	2%	3%	8.2µM*	8%	?	?
Cc1nc2ccccc2c2oc(C(=O)Nc3ccc4c(c3)OCCO4)cc12	6%	1%	-3%	0%	4%	21µM*
O=C(Nc1ncc(Cc2cccc(Cl)c2Cl)s1)C1CCCO1 (stereo not given)	-8%	1%	16µM*	-2%	12%	?
CCC(C)c1ccc(N(CC(=O)NC(C)(C)C)C(=O)CNC(=O)c2cccs2)cc1 (stereo not given)	35%	?	-1%	12%	-1%	-10%
COc1ccc(OC)c(S(=O)(=O)NCC(=O)NC2CCCc3ccccc32)c1 (stereo not given)	4%	-2%	0%	1%	-6%	12%
Oc1cccc2oc(=S)[nH]c12	-12%	-12%	.	.	.	.
COc1cc([C@@H]2C[C@H]3CN(c4ccccc4)C(=O)[C@]34CCCN24)cc(OC)c1OC	18µM*	-3%	-4%	1%	2%	?
COc1ccc(C2(C)NC(=O)N(CC(=O)c3cc(C)n(C4CC4)c3C)C2=O)cc1OC (stereo not given)	10%	-1%	-5%	1%	-5%	-14%
O=Cc1cc(-c2ccccc2)[nH]c1-c1ccccc1	6.5µM*	-5%	3%	3%	11%	?
COc1cc(C(=O)N(CCN(C)C)CC2CCCN(Cc3ccccc3F)C2)ccc1C (stereo not given)	-32%[9.22 µM]	?	0%	-2%	-9%	1%
CCc1c(C)c(C#N)c2nc3ccccc3n2c1NC	0%	-2%	-3%	4%	0%	-4%
Cc1c(O[C@@H]2O[C@H](CO)[C@@H](O)[C@H](O)[C@H]2O)c(CO)c(O[C@@H]2O[C@H](CO)[C@@H](O)[C@H](O)[C@H]2O)c2c1O[C@@H](c1ccccc1)C[C@@H]2O	4%	?	4%	13%	-1%	?
COc1cc(/C=C/C(=O)OCC(=O)Nc2cc(S(=O)(=O)N3CCOCC3)ccc2Cl)cc(OC)c1OC	24%	12%	-1%	8%	-7%	18µM*
CCOc1ccc(OCCCC(=O)ON=C(N)c2ccccc2C)cc1	-1%	-2%	1%	14%	13%	?
Cc1cccc(C)c1OCCNC(=O)C(=O)NCc1ccco1	2.9µM*	2.9µM*	-1%	7%	4%	-1%
Cc1cc(N2CCCC2)ccc1NC(=O)CN1C(=O)NC2(CCCCC2)C1=O	3%	0%	-2%	-10%	-9%	-3%
Cc1ccc(C)c(NC(=O)c2cc3ccccn3n2)c1	0%	-12%	9.2µM*	13%	16%	?
O=C(COC(=O)c1ccccc1F)NC(=O)NC1CCCC1	0%	-37%	3%	2%	2%	0%
N/C(=N\OC(=O)COc1ccc2ccccc2c1)c1ccccn1	-2%	-3%	6%	5%	8%	?
C=CCn1c(SCC(C)=O)nc2scc(-c3ccco3)c2c1=O	?	?	3%	-3%	-16%	11%
SMILES	MCF10A rereplic	SW480 rerep	ELG1 genotoxic	AT treatment	p53 reactivation	ELG1 DNA repair
Clc1ccccc1COc1ccc(/C=N/n2cnnc2)cc1	13%	-5%	2%	3%	-11%	-10%
Cc1ccccc1C(=O)Nc1ccc2c(c1)OCO2	-5%	0%	1.6µM*	6%	1%	?
CCCCNC(=O)c1ccc(/C=C2\Oc3ccccc3N(C)C2=O)cc1	?	?	23%	-3%	2%	7%
C=CCn1c(=O)c2ccccc2n2c(SCc3nnc(-c4ccccc4Br)o3)nnc12	23µM*	15%	-5%	.	-4%	?
CCOc1ccc(CN2CCN(Cc3cc4ccccc4[nH]3)CC2CCO)cc1 (stereo not given)	23µM*	?	-2%	3%	0%	9%
Cc1cc2n(n1)C(c1ccc(N(C)C)cc1)Nc1ccccc1-2 (stereo not given)	21µM*	21µM*	16%	21%	11%	?
Cc1cccn2cc(CSc3nnc(Nc4ccc(C(C)C)cc4)s3)nc12	21%	4%	0%	6%	21%	-15%
CCN(Cc1nc2ccccc2c(=O)[nH]1)Cc1nc2cc(OC)c(OC)cc2c(=O)[nH]1	0%	7%	-7%	-1%	10%	?
O=C(N/N=C/c1cc(Br)ccc1O)c1ccncc1	?	?	?	-19%	7%	?
Cc1ccc(S(=O)(=O)Nc2cccc3ncccc23)cc1	6%	11%	-3%	5%	-4%	-5%
c1ccn2c(SCc3ccc4c(c3)OCCO4)nnc2c1	2%	-17%	21µM*	-4%	?	?
COc1ccc(/C=C/c2c(-c3ccc(OC)cc3)sc3cc(OC)c(OC)cc23)cc1	-33%	21%	0%	2%	6%	-21%
CCCc1cc(C(=O)Nc2ccccc2SC)no1	5%	-10%	?	40µM*	10%	?
N#Cc1cccc(NCC(=O)Nc2ccc3c(c2)OCCO3)c1	-3%	-9%	2.3µM*	0%	?	?
Cc1cc(C)cc(NC(=O)CSc2nc3nc(C)cc(C)n3n2)c1	6%	-1%	1%	2%	-1%	2%
Cc1ccc(-c2[nH]c3ccccc3c2SCCNC(=O)c2ccc(S(=O)(=O)N3CCOCC3)cc2)cc1	16%	-4%	-5%	0%	-3%	?
Cn1c(SCc2ccccc2)nnc1-c1ccc2c(c1)OCO2	-2%	-1%	18µM*	4%	?	?
O=C(c1ccc2ccccc2c1)N1CCN(c2ccc(O)cc2)CC1	?	6%	-2%	6%	-3%	-21%
Cc1cc(C(=O)OCC(=O)NCc2ccco2)c(C)n1-c1ccc(F)cc1	2.1µM*	3.7µM*	-4%	-9%	?	5%
CN(C)c1cc(N/N=C/c2ccccc2C(F)(F)F)nc(N(C)C)n1	?	-2%	1%	6%	-48%	16µM*
COc1ccc(CN2CCNC(=O)C2CC(=O)NCC2CCOCC2)cc1C (stereo not given)	-15%	-6%	2%	4%	8%	-13%

Assay outcomes deposited in PubChem BioAssay by National Center for Advancing Translational Sciences (NCATS).
